According to PubChem BioAssay (NCATS):
Records with an inconclusive call do not appear. The source made the active and inactive calls. Unless noted, the call rests on the fitted dose curve; in most records, active means well fitted curve in the direction sought with a large enough effect; inconclusive means small, poorly fitted or top-dose-only effect, or another doubt; inactive means no such curve, though single readings can be large; an effect the other way counts as inactive or inconclusive.

Assays:
[1] = qHTS to identify inhibitors of the type 1 interferon - major histocompatibility complex class I in skeletal muscle: primary screen against the NCATS LOPAC collection (AID 1347405); details: iHSKM muscle cells, IFN-b-induced MHC-I HiBiT luminescence, 24 h; series mostly up to 45.9 µM;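 further: lytic HiBiT luminescence reporting HLA-B protein level; on the % scale 0 is the no-effect control and ±100 the full control effect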
Outline: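 First, engineered myoblasts carrying HLA-B-HiBiT were seeded in medium lacking dexamethasone with 4 ng/ml IFN-beta. After 1 hr, compounds were pinned in (top 46 uM final, 7 points). After 24 hrs at 37 C, luminescence was measured following 10 min lysis.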

[2] = qHTS to identify inhibitors of the type 1 interferon - major histocompatibility complex class I in skeletal muscle: primary screen against the NCATS Pharmaceutical Collection (AID 1347407); details: human skeletal muscle cells, IFN-b-induced MHC-I HiBiT luminescence, 24 h; series mostly up to 45.9 µM;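 further: luminescence of HiBiT knocked into endogenous HLA-B as interferon-induced MHC class I level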; further: potency means the concentration at half of the fitted maximal effect
Outline: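 Immortalized human myoblasts (C25cl48) with HiBiT knocked into endogenous HLA-B*08:01 were stimulated with 4 ng/ml IFN-beta and treated with compounds (8-point, 1:5, top 46 uM final) for 24 h at 37 C; HiBiT lytic luminescence read.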

[3] = qHTS for inhibitors of adenylyl cyclases using a fission yeast platform: a pilot screen against the NCATS LOPAC library (AID 1347410);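 further: plate controls were DMSO vehicle for no effect and DPI positive control for full effect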; details: S. pombe CHP2027, fbp1-GFP fluorescence, 18 h; series mostly up to 57.5 µM
Outline: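 S. pombe CHP2027 (AC9-GNAS-PDE4D2) carrying a PKA-repressed fbp1-GFP reporter was exposed to LOPAC compounds (final up to 57 µM) for 18 h at 30C in the dark, in EMM with histidine, lysine and uracil; GFP gain-of-signal read by laser scanning cytometry.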

[4] = qHTS to identify inhibitors of the type 1 interferon - major histocompatibility complex class I in skeletal muscle: primary screen against the NCATS Mechanism Interrogation Plate v5.0 (MIPE) Libary (AID 1347411); details: iHSKM cells + IFN-b, HiBiT-tagged MHC-I luminescence, 24 h; series mostly up to 45.8 µM; further: nearly all actives have a fitted effect of over 65% in size; further: potency means the concentration at half of the fitted maximal effect;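 on activity change, negative = inhibition: plate controls were vehicle for no effect and reference inhibitor for full effect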
Outline: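 Seed engineered human myoblasts (HLA-B HiBit) in medium without dexamethasone containing 4 ng/ml IFN-beta; after 1 hr add compound titrations (top 46 uM final). Incubate 24 hrs at 37 C, lyse 10 min with HiBiT reagent, read luminescence.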

[5] = target: Protein phosphatase 1D (Homo sapiens) (UniProt O15297); assay: RapidFire Mass Spectrometry qHTS Assay for Modulators of WT P53-Induced Phosphatase 1 (WIP1) (AID 1347424); details: WIP1 dephosphorylation of phosphopeptide, RapidFire MS; series mostly up to 63 µM;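 further: amount of dephosphorylated VEPPL-S-QETFS peptide product formed by WIP1; plate controls were DMSO wells for no effect and GSK830371 inhibitor control at 10 µM for full effect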
Outline: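 RapidFire mass spectrometry measured dephosphorylated peptide after 5 min room-temperature reaction of 2 uM VEPPL-pS-QETFS with 10 nM WIP1 (50 mM Tris-HCl pH 7.5, 30 mM MgCl2, 0.1 mM EGTA, BSA), following 1 hr compound preincubation; 1 uM isotope-labelled product standard.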

[6] = target: Protein phosphatase 1D (Homo sapiens) (UniProt O15297); assay: Rhodamine-PBP qHTS Assay for Modulators of WT P53-Induced Phosphatase 1 (WIP1) (AID 1347425); details: recombinant WIP1, Rhodamine-PBP phosphate fluorescence, real-time; series mostly up to 57.5 µM; further: % of control where 0% means no effect
Outline: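 5 nM WIP1 + 10 uM Rh-PBP, 50 mM Tris pH 7.5, 30 mM MgCl2, 1 mM TCEP, 0.1 mM EGTA, BSA; cpds pinned, 1 hr RT; + 10 uM phosphopeptide; fluorescence 1-min reads x 11 min; delta = f1 - f0.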

[7] = Validation qHTS assay for inhibitors of Activation Induced Cytidine Deaminase (AID): UDG Counterscreen signal (AID 1347427); details: biochemical UDG counterscreen, fluorescence signal; series mostly up to 115 µM; further: 0% is about no effect
Outline: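 Fluorescence at 560 nm excitation, 665 nm emission reports UDG signal after 250 mM NaOH (2x) addition and 30 min. Enzymes (AID 1 uM, UDG 2 U/mL, at 4/3x) preincubated 10 min with compound, then 4 h with 4x 250 nM DJC20/DJC23 substrate at room temperature.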

[8] = target: Single-stranded DNA cytosine deaminase (Homo sapiens) (UniProt Q9GZX7); assay: Validation qHTS assay for inhibitors of Activation Induced Cytidine Deaminase (AID): AID signal (AID 1347429); details: Recombinant AID, FRET ssDNA deamination with UDG, fluorescence; series mostly up to 115 µM; further: on the % scale 0 is the no-effect control and ±100 the full control effect
Outline: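 Steps: dispense AID with UDG; pin-transfer compound up to 114 uM final; add DJC20/DJC23 substrate and hold 4 hr at room temperature; add NaOH, hold 30 min; read FRET signal (540/590 nm).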

[9] = Primary qHTS for inhibitors of SARS-S pseudo-typed particle cell entry (AID 1479145; calls by dose curve; further: nearly all actives have a fitted effect of over 45% in size); details: SARS-S pseudotyped particle cell entry, luciferase reporter; series mostly up to 57.1 µM
[10] = Primary qHTS for Huh7 cytotoxicity: counterscreen for inhibitors of MERS-S pseudotyped particle cell entry (AID 1479147; calls by dose curve); details: cell viability read-out; series mostly up to 57.1 µM
[11] = Primary qHTS for inhibitors of MERS-S pseudo-typed particle cell entry (AID 1479149; calls by dose curve; further: nearly all actives have a fitted effect of over 60% in size); details: MERS-S pseudotyped particle entry, luciferase; series mostly up to 57.1 µM
[12] = Primary qHTS for Vero E6 cytotoxicity: counterscreen for inhibitors of SARS-S pseudo-typed particle cell entry (AID 1479150; calls by dose curve); details: cell viability; series mostly up to 57.1 µM
[13] = Primary qHTS for inhibitors of La Crosse Virus (LACV) - induced cell death in SH-SY5Y cells (AID 1508616); details: SH-SY5Y LACV cytopathicity rescue, ATP luminescence, 6 d; series mostly up to 4.29 µM;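 further: top concentration of the series differs between compounds; 0% = infected DMSO wells and 100% = uninfected DMSO wells; higher means more rescue of cells from virus-induced death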
Outline: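 SH-SY5Y, 6000 cells/well; cpd via pin tool in DMSO; LACV 0.01 MOI; 6 d 37C 5% CO2; ATPLite, 5 min RT; luminescence normalized to ±virus DMSO controls.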

[14] = target: Calcium and integrin-binding protein 1 (Homo sapiens) (UniProt Q99828); assay: Validation qHTS for Identification of Calcium Integrin Binding protein 1 (CIB1) Competitor (AID 1508618); details: CIB1-GST / FITC-alphaIIb peptide fluorescence polarization; series mostly up to 114 µM; further: on the % scale 0 is the no-effect control and ±100 the full control effect
Outline: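 Displacement of FITC-alphaIIb peptide (100 nM) from CIB1-GST (1 uM) is monitored by polarization in quantitative HTS format; buffer carries 5 mM CaCl2 and 125 mM NaCl at pH 7.4, incubations are at room temperature.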

[15] = target: Calcium and integrin-binding protein 1 (Homo sapiens) (UniProt Q99828); assay: Primary qHTS for Identification of Calcium Integrin Binding Protein 1 (CIB1) Competitor (AID 1508620); details: CIB1-GST / FITC-alphaIIb peptide fluorescence polarization; series mostly up to 114 µM;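 further: GST tagged CIB1 binding a fluorescein labelled alphaIIb integrin peptide tracer; top concentration of the series differs between compounds; on the % scale 0 is the no-effect control and ±100 the full control effect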
Outline: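 CIB1-GST (1 uM final) and compound incubated 15 min at room temperature before adding FITC-alphaIIb peptide tracer (100 nM final). Competition for binding read by fluorescence polarization (ex 480, em 540) after another 15 min at room temperature.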

[16] = Counterscreen qHTS for small molecule stabilizers of the endoplasmic reticulum resident proteome: GLuc-NoTag assay (AID 1508627); details: Gaussia luciferase NoTag secretion counterscreen, luminescence, thapsigargin 100 nM for final 4 h; series mostly up to 76.4 µM;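 further: 0% = thapsigargin alone and -100% = DMSO vehicle control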
Outline: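 Counterscreen line: SH-SY5Y-GLuc-NoTag cells, treated with compound 19 hr before a 4 hr, 100 nM thapsigargin calcium depletion. Secreted Gaussia luciferase in the medium was measured by luminescence after coelenterazine was added (0.07x final), with cells unlysed.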

[17] = Confirmatory qHTS for small molecule stabilizers of the endoplasmic reticulum resident proteome: Secreted ER Calcium Modulated Protein (SERCaMP) assay (AID 1508628); details: SERCaMP secreted luciferase ER calcium/proteostasis reporter; series mostly up to 76.3 µM; further: on the % scale 0 is the no-effect control and ±100 the full control effect; nearly all actives have a fitted effect of over 40% in size
Outline: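 Reporter secretion upon ER calcium depletion (100 nM thapsigargin, 4 h, 37C) is measured as medium luminescence with coelenterazine, after 16 h compound pretreatment of SH-SY5Y-GLuc-SERCaMP cells; primary at three concentrations up to 38.3 uM, follow-up at 11 (up to 76.6 uM).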

Sequence of Calcium and integrin-binding protein 1 (Homo sapiens) (Q99828 whole entry, looked up): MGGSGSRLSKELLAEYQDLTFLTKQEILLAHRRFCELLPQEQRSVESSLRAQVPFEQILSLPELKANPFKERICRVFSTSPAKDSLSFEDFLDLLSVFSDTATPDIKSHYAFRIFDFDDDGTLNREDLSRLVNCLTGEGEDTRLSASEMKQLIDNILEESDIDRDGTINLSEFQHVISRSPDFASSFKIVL
Sequence of Protein phosphatase 1D (Homo sapiens) (O15297 whole entry, looked up): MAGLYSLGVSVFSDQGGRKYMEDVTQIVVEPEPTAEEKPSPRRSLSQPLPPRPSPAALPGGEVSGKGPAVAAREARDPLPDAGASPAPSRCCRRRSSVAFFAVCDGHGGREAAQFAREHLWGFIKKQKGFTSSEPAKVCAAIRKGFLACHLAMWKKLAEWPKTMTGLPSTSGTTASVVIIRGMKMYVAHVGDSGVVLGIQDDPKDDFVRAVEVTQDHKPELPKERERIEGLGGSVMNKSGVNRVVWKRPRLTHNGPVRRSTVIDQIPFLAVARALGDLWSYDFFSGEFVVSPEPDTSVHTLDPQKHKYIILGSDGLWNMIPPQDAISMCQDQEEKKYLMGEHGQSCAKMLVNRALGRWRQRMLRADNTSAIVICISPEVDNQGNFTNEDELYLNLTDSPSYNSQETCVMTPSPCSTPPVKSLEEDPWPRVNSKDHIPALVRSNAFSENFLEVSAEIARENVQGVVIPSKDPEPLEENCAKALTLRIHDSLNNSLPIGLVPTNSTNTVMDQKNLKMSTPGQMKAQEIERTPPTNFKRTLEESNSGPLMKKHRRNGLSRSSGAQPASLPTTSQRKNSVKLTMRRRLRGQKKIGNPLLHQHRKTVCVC
Sequence of Single-stranded DNA cytosine deaminase (Homo sapiens) (Q9GZX7 whole entry, looked up): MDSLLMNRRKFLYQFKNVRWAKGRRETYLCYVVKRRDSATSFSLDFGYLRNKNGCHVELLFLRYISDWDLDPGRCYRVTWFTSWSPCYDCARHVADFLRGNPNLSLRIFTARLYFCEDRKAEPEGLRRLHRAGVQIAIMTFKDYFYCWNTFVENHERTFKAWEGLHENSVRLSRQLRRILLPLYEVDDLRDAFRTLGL

CC(NC(C)(C)C)C(=O)c1cccc(Cl)c1 (centres undefined)
inactive: outcome [1] | Potency [2] | outcome [3] | Potency [4] | Potency [5] | outcome [6] | outcome [7] | outcome [8] | Potency [9] | Potency [10] | Potency [11] | Potency [12] | outcome [13] | outcome [14] | Potency [15]

CC(C)(C)NCC(O)c1cc(Cl)c(N)c(C(F)(F)F)c1 (centres undefined)
inactive: Potency [2] | Potency [5] | outcome [6] | Potency [9] | Potency [10] | Potency [11] | Potency [12] | outcome [13]

CN1C(=O)COc2c(C(=O)NC3CN4CCC3CC4)cc(Cl)cc21 (centres undefined)
inactive: Potency [2] | Potency [4] | Potency [5] | outcome [13] | Potency [15]

O=C(O)CCCc1ccc(N(CCCl)CCCl)cc1
inactive: Potency [2] | Potency [4] | Potency [5] | outcome [6] | outcome [7] | outcome [8] | Potency [10] | Potency [11] | Potency [12] | outcome [13]

c1ccc2c(c1)sc1ccccc12
inactive: Potency [2] | Potency [5] | outcome [6] | Potency [10] | Potency [11] | Potency [12] | outcome [13] | Potency [15]

C[C@]12Cc3cn[nH]c3C[C@@H]1CC[C@@H]1[C@@H]2CC[C@@]2(C)[C@H]1CC[C@]2(C)O
inactive: Potency [2] | Potency [4] | Potency [5] | outcome [6] | outcome [13] | Potency [15]

COc1c2c(cc3c1OCO3)CCN(C)C2
inactive: Potency [2] | Potency [5] | outcome [6] | Potency [9] | Potency [10] | Potency [11] | Potency [12] | outcome [13] | Potency [15] | outcome [16] | Potency [17]

CCCCCN(C)CCC(O)(P(=O)(O)O)P(=O)(O)O
inactive: outcome [1] | outcome [3] | activity change, negative = inhibition [9] -12.9% [at 11.4 µM] | activity change, negative = cytotoxicity [10] 3.48% [at 11.4 µM] | activity change, negative = inhibition [11] -24.6% [at 11.4 µM] | activity change, negative = cytotoxicity [12] 1.39% [at 11.4 µM] | outcome [14]

COc1cccc2c1C(=O)c1c(O)c3c(c(O)c1C2=O)C[C@@](O)(C(=O)CO)CC3OC1CC(N2CCOC(OC)C2)C(O)C(C)O1 (some centres undefined)
active: Potency [2] 2970 nM | Potency [4] 93 nM
inactive: Potency [5] | outcome [6] | Potency [9] | Potency [11] | Potency [12] | outcome [13]

O=C1c2ccccc2C(=O)c2ccccc21
inactive: Potency [2] | Potency [5] | outcome [6] | Potency [9] | Potency [10] | Potency [11] | Potency [12] | outcome [13] | Potency [15]

Cc1ncsc1CCCl
inactive: outcome [1] | Potency [2] | outcome [3] | Potency [5] | outcome [6] | outcome [7] | outcome [8] | Potency [9] | Potency [10] | Potency [11] | Potency [12] | outcome [13] | outcome [14]

CNC(C)(C)Cc1ccccc1
inactive: Potency [2] | Potency [5] | outcome [6] | Potency [9] | Potency [10] | Potency [11] | Potency [12] | outcome [13] | Potency [15]
